A selection: hits, their analogues and other compounds. The true share with any hit is near 7.6%.
HCV NS3h FP = blocks HCV NS3 helicase binding to DNA; NS3h Cy5-dT15 DNA binding, fluorescence polarization; inhibition, % at 100 µM; 16,000 compounds, 1.6% hits; AID 687043;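 active = inhibition above the average over every tested compound plus 3 SD, cut at about 40% in these data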
Cy5 interf NS3h = Cy5 fluorescence interference, HCV helicase counter-screen. Cy5-dT15 DNA with NS3h; actives lie on both sides; signal over control mean, under 1 quenches. fluorescence interference ratio at 100 µM. 16,000 compounds, 6% hits. AID 720488;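 active = compound fluorescence over control fluorescence at most 0.8, a quencher, or at least a set upper limit, an enhancer; inactive = ratio between 0.8 and the set upper limit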
The depositor's hits bear a star.

Screening COc1cc([N+](=O)[O-])cc2c1N=C(c1ccc(Br)cc1)NO2 returned HCV NS3h FP 2 and Cy5 interf NS3h 0.97.
CN(CCOC(=O)C(C)(c1ccccc1)c1ccccc1)C(C)(C)C was read as HCV NS3h FP 6 and Cy5 interf NS3h 0.76*.
Screening Cc1ccc(S(=O)(=O)NCCNc2ccc(Cl)cc2[N+](=O)[O-])cc1 returned HCV NS3h FP 13 and Cy5 interf NS3h 0.83.
For CCN(CC)Cc1c(O)ccc2occ(C(=O)c3cccs3)c12 the results were HCV NS3h FP -4 and Cy5 interf NS3h 1.1.
Cc1ccc(C=C2C(=O)N(C)C(=S)N(c3ccccc3)C2=O)s1 was read as HCV NS3h FP 20 and Cy5 interf NS3h 1.3*.
`CCOc1cc(OCC)cc(C(=O)Nc2ccc(F)cc2)c1` gave HCV NS3h FP 20 and Cy5 interf NS3h 1.
For COc1ccc(NC(=O)COc2ccc3ccccc3c2)c([N+](=O)[O-])c1 the results were HCV NS3h FP 2 and Cy5 interf NS3h 1.1.
`Cc1ccc(O)c(NC(=O)c2cnn3c(C(F)(F)F)cc(-c4ccco4)nc23)c1` gave HCV NS3h FP 1 and Cy5 interf NS3h 0.58*.
For COc1ccc(/C(C)=N/N2CCN(Cc3ccc(Cl)cc3)CC2)cc1OC the results were HCV NS3h FP 19 and Cy5 interf NS3h 0.68*.
Screening Cc1ccccc1OCC(=O)NC1CC(C)(C)NC(C)(C)C1 returned HCV NS3h FP 4 and Cy5 interf NS3h 1.1.
`CC1C(c2ccccc2)=[N+]([O-])C(C)(c2cccs2)N1O` (stereo unspecified) gave HCV NS3h FP -4 and Cy5 interf NS3h 0.99.
O=C(NC(=S)Nc1ccc(S(=O)(=O)Nc2nccs2)cc1)c1sc2ccccc2c1Cl was read as HCV NS3h FP 26 and Cy5 interf NS3h 0.92.
For CN(C)c1ccc(NS(=O)(=O)c2ccc(F)cc2)cc1 the results were HCV NS3h FP 7 and Cy5 interf NS3h 0.97.
Screening COc1cc(NC(=O)c2ccc([N+](=O)[O-])cc2)ccc1NC(=O)c1ccco1 returned HCV NS3h FP 1 and Cy5 interf NS3h 0.94.
For Cc1ccc(-c2nc(Nc3ccccc3)s[n+]2CS(=O)(=O)c2ccccc2)cc1 the results were HCV NS3h FP -17 and Cy5 interf NS3h 0.87.
COc1cc(NC(=O)c2cc3nc(-c4ccc5c(c4)OCO5)cc(C(F)(F)F)n3n2)c(OC)cc1Cl was read as HCV NS3h FP 10 and Cy5 interf NS3h 1.1.
For O=C1NC(=O)C(=Cc2ccccc2OCc2ccc(F)cc2)C(=O)N1 the results were HCV NS3h FP 28 and Cy5 interf NS3h 1.
Nn1c(Nc2ccccc2)nc2ccccc21 was read as HCV NS3h FP -1 and Cy5 interf NS3h 1.
`Cc1nc(=O)c(-c2ccccc2)c(C)n1-c1ccc(OCC(=O)O)cc1` gave HCV NS3h FP -4 and Cy5 interf NS3h 1.1.
`CC1=C(C#N)c2nc(N)c(C#N)c(C)c2/C1=C\c1ccc(I)o1` gave HCV NS3h FP 2 and Cy5 interf NS3h 1.1.
CC(C)(C)c1ccc(OCC(=O)Nc2cccc(OC(F)(F)F)c2)cc1 was read as HCV NS3h FP 7 and Cy5 interf NS3h 1.
For COc1ccc(C)cc1NC(=O)c1ccc(OC)c([N+](=O)[O-])c1 the results were HCV NS3h FP 4 and Cy5 interf NS3h 0.97.
`CCOC(=O)c1c(C)oc2cc(S(=O)(=O)O)c(O)cc12` gave HCV NS3h FP 15 and Cy5 interf NS3h 0.95.
For COc1ccc(Br)cc1C(=O)Nc1ccc2oc(-c3ccccc3F)nc2c1 the results were HCV NS3h FP -87 and Cy5 interf NS3h 1.2*.
`CC1CC(C)CN(C(=O)c2ccc(Cl)cc2)C1` (stereo unspecified) gave HCV NS3h FP -5 and Cy5 interf NS3h 1.
`O=C(O)c1ccccc1N1C(=O)c2ccc(Oc3ccc([N+](=O)[O-])cc3)cc2C1=O` gave HCV NS3h FP 14 and Cy5 interf NS3h 1.2.
For Cc1cc(NC(=O)c2ccc(Cl)c([N+](=O)[O-])c2)ccc1Br the results were HCV NS3h FP 10 and Cy5 interf NS3h 1.1.
CCOc1ccccc1NC(=O)c1c(NC(=O)Cc2ccccc2)sc2c1CCCCC2 was read as HCV NS3h FP 6 and Cy5 interf NS3h 1.1.
`CCOC(=O)C1=C(C)N=c2s/c(=C\c3cccs3)c(=O)n2C1c1ccc(SC)cc1` (stereo unspecified) gave HCV NS3h FP 14 and Cy5 interf NS3h 0.91.
Cc1cc(Br)cc(C)c1NC(=O)COc1ccccc1 was read as HCV NS3h FP 20 and Cy5 interf NS3h 1.
`Cn1ccnc1SCC(=O)Nc1cccc(C(F)(F)F)c1` gave HCV NS3h FP 10 and Cy5 interf NS3h 0.76*.
O=C(NCc1cccs1)c1cnn2c1NC(c1ccc(Br)cc1)CC2C(F)(F)F (stereo unspecified) was read as HCV NS3h FP 19 and Cy5 interf NS3h 0.49*.
`CCC(C)NC(=O)CN(c1cccc(Br)c1)S(=O)(=O)c1ccccc1` (stereo unspecified) gave HCV NS3h FP 3 and Cy5 interf NS3h 1.
Screening CC(=C(C#N)C#N)c1ccc2c(c1)OCO2 returned HCV NS3h FP 9 and Cy5 interf NS3h 0.74*.

Source: PubChem BioAssay
